Records with an inconclusive call do not appear. Activity calls are given as the source filed them. Unless noted, calls come from the whole dose curve; as a rule, active = well fitted curve in the direction sought with a large enough effect; inconclusive = small, poorly fitted or top-dose-only effect, or another doubt; inactive = no such curve, though single readings can be large; an effect the other way counts as inactive or inconclusive.
Tests used:
[1] = biological target: Lysosomal acid glucosylceramidase (Homo sapiens) (UniProt P04062); assay: Glucocerebrosidase-p2 (AID 348; in the data active = potency below about 10 µM; note: potency is the fitted concentration of half-maximal effect); conditions: purified GBA, blue fluorogenic substrate, 40 min
Sequence of Lysosomal acid glucosylceramidase (Homo sapiens) (P04062 whole entry, looked up): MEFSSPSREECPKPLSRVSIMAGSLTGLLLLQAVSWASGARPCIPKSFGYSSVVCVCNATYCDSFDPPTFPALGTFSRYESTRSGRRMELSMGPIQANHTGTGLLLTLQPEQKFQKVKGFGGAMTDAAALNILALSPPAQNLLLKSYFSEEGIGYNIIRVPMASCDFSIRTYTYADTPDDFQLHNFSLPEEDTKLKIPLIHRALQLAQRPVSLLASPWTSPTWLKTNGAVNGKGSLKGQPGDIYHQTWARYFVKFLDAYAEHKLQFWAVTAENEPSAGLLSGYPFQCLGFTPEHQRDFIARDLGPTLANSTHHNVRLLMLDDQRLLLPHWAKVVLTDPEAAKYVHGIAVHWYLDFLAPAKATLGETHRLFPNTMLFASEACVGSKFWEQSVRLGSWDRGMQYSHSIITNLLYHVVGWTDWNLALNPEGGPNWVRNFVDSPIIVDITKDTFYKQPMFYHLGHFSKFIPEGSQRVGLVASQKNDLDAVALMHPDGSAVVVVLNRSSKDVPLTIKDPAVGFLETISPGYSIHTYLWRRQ
Method in brief: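 Normal human glucocerebrosidase (0.2 nM) with blue fluorogenic substrate (80 uM final) in citrate/phosphate pH 5.9 with 10mM sodium taurocholate, 0.01% tween-20; 40 min RT, NaOH/glycine stop; fluorescence Ex 365/Em 440; AC50 from a titration from 0.6 nM upwards.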

[2] = NFAT Signaling Pathway (AID 444; active = well fitted curve in either direction with a large enough effect, not every such curve was filed as active;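 note: carbachol stimulus at about its EC50 of 1 µM final; % is set by controls: 0 for no effect and ±100 for the full control effect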); conditions: Jurkat NFAT-bla M1, carbachol, beta-lactamase ratio, 5 h; at 7.69 µM (top of the series) unless noted
Method in brief: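 Read-out: CCF4 FRET ratio (460 nm/530 nm) after 1 h RT dye loading, used for %activity and AC50 from titration series. Cells: Jurkat NFAT-β-lactamase/M1 line, treated with compound plus 1 uM carbachol for 5 h, 37 °C.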

[3] = Stat Signaling Pathway (AID 446; active = well fitted curve in either direction with a large enough effect, not every such curve was filed as active;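 note: ME-180 cervical cancer cells given 40 pM IL-6 alongside compound; SIE-controlled beta-lactamase reporter measured as 460/530 nm FRET emission ratio; % is set by controls: 0 for no effect and ±100 for the full control effect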); conditions: ME-180 SIE beta-lactamase reporter, IL-6 stimulated, 5 h; at 7.69 µM (top of the series) unless noted
Method in brief: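 Normalization used AC90 stimulation (300 pM IL-6) and AC90 inhibition (125 nM pan-JAK inhibitor at 40 pM IL-6). The underlying signal is SIE-driven beta-lactamase in ME-180 cells after 5 h IL-6 exposure with compound.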

[4] = biological target: Glucocorticoid receptor (Homo sapiens) (UniProt P04150); assay: GR-GFP Redistribution (AID 450;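 active = compounds whose dose series gives a full or clear partial fitted curve of increased nuclear translocation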; note: potency is the fitted concentration of half-maximal effect); conditions: U2OS GR-GFP nuclear translocation, laser cytometry, 2 h
Sequence of Glucocorticoid receptor (Homo sapiens) (P04150 whole entry, looked up, the tested form may be a part): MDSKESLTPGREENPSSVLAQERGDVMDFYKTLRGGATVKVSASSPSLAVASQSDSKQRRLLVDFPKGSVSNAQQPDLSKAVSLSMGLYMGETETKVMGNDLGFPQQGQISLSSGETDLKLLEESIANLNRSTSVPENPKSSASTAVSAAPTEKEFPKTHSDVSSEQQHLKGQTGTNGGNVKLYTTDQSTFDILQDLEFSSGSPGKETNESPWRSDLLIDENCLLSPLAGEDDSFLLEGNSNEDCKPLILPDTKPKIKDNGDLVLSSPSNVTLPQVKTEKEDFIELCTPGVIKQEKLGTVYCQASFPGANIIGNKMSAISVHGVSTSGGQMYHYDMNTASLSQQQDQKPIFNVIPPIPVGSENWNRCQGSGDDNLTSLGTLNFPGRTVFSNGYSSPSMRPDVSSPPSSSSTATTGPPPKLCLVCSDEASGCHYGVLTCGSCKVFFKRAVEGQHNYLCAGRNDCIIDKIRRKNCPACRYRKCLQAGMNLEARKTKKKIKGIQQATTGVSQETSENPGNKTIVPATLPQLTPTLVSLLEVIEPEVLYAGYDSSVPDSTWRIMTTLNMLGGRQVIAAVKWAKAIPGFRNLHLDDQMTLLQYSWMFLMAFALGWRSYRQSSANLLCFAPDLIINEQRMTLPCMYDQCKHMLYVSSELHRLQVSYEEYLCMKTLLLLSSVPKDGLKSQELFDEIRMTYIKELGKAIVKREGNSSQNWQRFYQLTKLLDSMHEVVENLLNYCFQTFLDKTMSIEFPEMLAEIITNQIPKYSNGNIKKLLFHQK

[5] = biological target: Glucocorticoid receptor (Homo sapiens) (UniProt P04150); assay: GR-EFC Redistribution (AID 451; calls by dose curve; note: potency is the fitted concentration of half-maximal effect); conditions: CHO-K1 GR-EFC translocation, beta-gal luminescence, 2 h
Method in brief: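 Translocation of GR-ED fusion to nuclear EA restores b-gal, read by luminescence after 1 h room-temperature detection. Engineered CHO-K1 biosensor cells, 1,000/well, exposed 2 h at 37 C to titrations up to 46 uM final.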

[6] = biological target: Mitogen-activated protein kinase 10 (Mus musculus) (UniProt Q61831); assay: JNK3 AlphaScreen Assay (AID 530; active = well fitted curve in either direction with a large enough effect, not every such curve was filed as active;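 note: kinase came from lysate of stimulated human HepG2 cells; signal reports phosphorylation of biotinylated GST-cJun 1-79 at Ser73 with 10 µM ATP; % is set by controls: 0 for no effect and ±100 for the full control effect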)
Method in brief: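 qHTS titrations with 15 min compound pre-incubation before adding ATP (10 uM final). Read-out: AlphaScreen of Ser73-phosphorylated biotin-GST-cJun using HepG2 lysate JNK3 activated by IL-1β and TNFα.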

[7] = qHTS Assay for Lipid Storage Modulators (AID 1519; calls by dose curve); conditions: Drosophila S3 cells, BODIPY lipid droplet/cell ratio, laser cytometry, cells loaded with oleic acid; for activity change, negative = inhibition: at 57.5 µM (top of the series)
Method in brief: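 Cells seeded at 5,000 per well were treated with compounds over a concentration series and loaded with oleic acid (400 uM, as added). Lipid droplet fluorescence (488 nm excitation, 500-530 nm channel) was read by laser-scanning cytometry and normalized to 20 uM Triacsin C.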

[8] = biological target: Dual specificity protein kinase CLK4 (Homo sapiens) (UniProt Q9HAZ1); assay: qHTS Assay for Inhibitors of CDC-like Kinase 4 (Kinase-Glo Assay) (AID 1770); note: nearly all actives have a fitted effect of over 65% in size; note: potency is the fitted concentration of half-maximal effect
Sequence of Dual specificity protein kinase CLK4 (Homo sapiens) (Q9HAZ1 whole entry, looked up): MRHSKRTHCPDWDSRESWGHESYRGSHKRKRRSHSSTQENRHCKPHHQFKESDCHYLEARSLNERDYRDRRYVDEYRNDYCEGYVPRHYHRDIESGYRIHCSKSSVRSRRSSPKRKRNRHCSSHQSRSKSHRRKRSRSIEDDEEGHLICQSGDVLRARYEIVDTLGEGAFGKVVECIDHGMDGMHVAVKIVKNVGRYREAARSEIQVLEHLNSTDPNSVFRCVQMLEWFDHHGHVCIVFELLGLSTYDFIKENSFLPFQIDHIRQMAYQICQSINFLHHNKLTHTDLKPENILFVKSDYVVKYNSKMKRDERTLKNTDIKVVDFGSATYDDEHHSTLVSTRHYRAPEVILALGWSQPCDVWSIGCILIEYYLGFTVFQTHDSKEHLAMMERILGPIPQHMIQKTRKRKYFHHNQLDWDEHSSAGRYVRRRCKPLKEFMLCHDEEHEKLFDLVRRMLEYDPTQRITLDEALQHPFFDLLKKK
Method in brief: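 Substrate mix (RS peptide 100 uM, ATP 1 uM) dispensed, compound pinned in, then Clk4 added to 25 nM final. Incubated 4.5 h at RT; Kinase-Glo reagent added, luminescence read after 5 min.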

[9] = biological target: Dual specificity protein kinase CLK4 (Homo sapiens) (UniProt Q9HAZ1); assay: qHTS Assay for Inhibitors of CDC-like Kinase 4 (ADP-FP Assay) (AID 1795); note: nearly all actives have a fitted effect of over 60% in size; note: potency is the fitted concentration of half-maximal effect
Method in brief: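 Clk4 6.25 nM; RS peptide 100 uM; ATP 1 uM; 25 mM Tris pH 7.5, 10 mM MgCl2; 1 h reaction. ADP detected via antibody/orange tracer FP displacement; TG003 positive control.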

[10] = biological target: Ubiquitin carboxyl-terminal hydrolase 1 (Homo sapiens) (UniProt O94782); assay: Inhibitors of USP1/UAF1: Pilot qHTS (AID 504865);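 note: rhodamine fluorescence freed from ubiquitin-rhodamine substrate followed over time; top concentration of the series differs between compounds; % is set by controls: 0 for no effect and ±100 for the full control effect; nearly all actives have a fitted effect of over 35% in size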
Sequence of Ubiquitin carboxyl-terminal hydrolase 1 (Homo sapiens) (O94782 whole entry, looked up): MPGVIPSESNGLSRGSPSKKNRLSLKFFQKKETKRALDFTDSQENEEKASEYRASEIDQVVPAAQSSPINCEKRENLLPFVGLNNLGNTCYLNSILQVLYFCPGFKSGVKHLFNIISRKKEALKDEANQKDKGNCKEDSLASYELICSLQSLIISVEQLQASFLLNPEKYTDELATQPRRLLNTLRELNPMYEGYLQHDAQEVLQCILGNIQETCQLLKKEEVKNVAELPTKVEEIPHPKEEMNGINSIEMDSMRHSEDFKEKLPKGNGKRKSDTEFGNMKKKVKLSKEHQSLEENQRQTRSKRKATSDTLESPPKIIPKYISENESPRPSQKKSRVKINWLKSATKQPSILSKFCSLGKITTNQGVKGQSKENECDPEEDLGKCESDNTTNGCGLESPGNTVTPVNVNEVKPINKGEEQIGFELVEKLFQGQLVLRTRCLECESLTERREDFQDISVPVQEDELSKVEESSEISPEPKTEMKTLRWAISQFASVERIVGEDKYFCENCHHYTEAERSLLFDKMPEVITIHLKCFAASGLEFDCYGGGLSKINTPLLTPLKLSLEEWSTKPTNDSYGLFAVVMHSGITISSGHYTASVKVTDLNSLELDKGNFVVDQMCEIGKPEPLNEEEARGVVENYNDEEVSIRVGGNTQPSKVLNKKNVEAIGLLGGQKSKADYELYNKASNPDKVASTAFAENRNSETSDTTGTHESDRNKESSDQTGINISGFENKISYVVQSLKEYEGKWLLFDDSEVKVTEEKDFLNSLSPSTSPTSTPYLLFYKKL
Method in brief: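 In 50mM HEPES pH 7.8 containing 0.5mM EDTA, 1mM TCEP, 0.1 mg/ml BSA and 0.01% Tween-20, 1nM USP1/UAF1 is exposed to compound for 15 min, then Ub-Rho (150nM final) is added and fluorescence is read over time.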

[11] = AP1 Signaling Pathway (AID 357; active = well fitted curve in either direction with a large enough effect, not every such curve was filed as active;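 note: ME-180 reporter cells stimulated with EGF at its EC50 level; % is set by controls: 0 for no effect and ±100 for the full control effect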); conditions: ME-180 (cervical carcinoma) AP-1-bla reporter, EGF-induced, beta-lactamase ratio, 5 h; at 7.69 µM (top of the series) unless noted
Method in brief: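 Read-out was the 460nm/530nm emission ratio (excitation 405nm) after CCF4 loading for 2.5 hours at room temperature. Cells carried an AP-1-driven beta-lactamase reporter, were stimulated with EC50 EGF plus compound for 5 hours, and AC50 values came from titrations.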

[12] = biological target: Cytochrome P450 1A2 (Homo sapiens) (UniProt P05177); assay: p450-cyp1a2 (AID 410; calls by dose curve; note: potency is the fitted concentration of half-maximal effect;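 for activity change, negative = inhibition: -100% = full effect of reference inhibitor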)
Sequence of Cytochrome P450 1A2 (Homo sapiens) (P05177 whole entry, looked up): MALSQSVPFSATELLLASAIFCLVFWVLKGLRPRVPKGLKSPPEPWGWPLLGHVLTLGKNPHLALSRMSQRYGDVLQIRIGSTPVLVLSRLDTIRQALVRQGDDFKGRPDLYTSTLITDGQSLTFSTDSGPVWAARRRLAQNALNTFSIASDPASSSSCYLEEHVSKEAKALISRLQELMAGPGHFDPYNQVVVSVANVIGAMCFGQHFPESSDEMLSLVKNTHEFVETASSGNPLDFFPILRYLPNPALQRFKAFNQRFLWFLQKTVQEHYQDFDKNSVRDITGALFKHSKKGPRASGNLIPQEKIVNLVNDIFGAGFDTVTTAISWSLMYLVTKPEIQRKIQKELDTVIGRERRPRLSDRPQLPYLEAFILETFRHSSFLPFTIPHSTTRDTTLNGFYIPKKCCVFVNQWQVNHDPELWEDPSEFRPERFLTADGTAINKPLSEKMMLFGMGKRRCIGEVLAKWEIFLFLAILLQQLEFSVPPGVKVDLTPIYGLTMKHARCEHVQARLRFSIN
Method in brief: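 Luminescent demethylation readout: Luciferin-ME (100uM, equal to Km) turned over by 20nM CYP1A2 for 60 min at room temperature after NADPH regeneration addition, following 10 min compound preincubation. Normalization used 57 uM furafylline as full inhibition.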

[13] = biological target: 3',5'-cyclic-AMP phosphodiesterase 4B (Homo sapiens) (UniProt Q07343); assay: qHTS Assay for Inhibitors of PDE-IV (AID 607; active = well fitted activation curve with a large enough effect in the main read-out, with a control signal flat, not every such curve was filed as active; note: % of control where 0% means no effect)
Sequence of 3',5'-cyclic-AMP phosphodiesterase 4B (Homo sapiens) (Q07343 whole entry, looked up): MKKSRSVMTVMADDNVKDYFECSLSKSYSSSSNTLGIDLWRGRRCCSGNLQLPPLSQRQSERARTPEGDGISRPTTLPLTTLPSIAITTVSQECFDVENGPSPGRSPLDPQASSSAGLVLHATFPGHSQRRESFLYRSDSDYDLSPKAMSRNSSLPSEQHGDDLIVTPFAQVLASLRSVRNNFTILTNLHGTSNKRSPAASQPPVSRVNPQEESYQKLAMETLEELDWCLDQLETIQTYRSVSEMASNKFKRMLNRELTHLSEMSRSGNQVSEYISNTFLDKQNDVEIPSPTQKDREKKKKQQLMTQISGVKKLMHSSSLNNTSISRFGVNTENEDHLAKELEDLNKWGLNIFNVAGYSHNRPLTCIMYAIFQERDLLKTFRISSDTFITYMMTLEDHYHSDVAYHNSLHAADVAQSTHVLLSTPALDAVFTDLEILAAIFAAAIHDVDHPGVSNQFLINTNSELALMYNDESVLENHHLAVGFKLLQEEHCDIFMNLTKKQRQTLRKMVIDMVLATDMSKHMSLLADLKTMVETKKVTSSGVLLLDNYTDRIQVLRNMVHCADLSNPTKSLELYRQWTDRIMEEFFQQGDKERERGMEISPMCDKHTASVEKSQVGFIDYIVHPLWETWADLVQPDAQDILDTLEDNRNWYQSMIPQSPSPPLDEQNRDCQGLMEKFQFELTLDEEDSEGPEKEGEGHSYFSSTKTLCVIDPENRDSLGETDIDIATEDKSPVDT
Method in brief: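 HEK293 ACTOne cells with CNG channel (1000/well), endogenous PDE4; membrane potential dye, compounds up to 22.9 uM final. Fluorescence Ex 535/Em 590; RO 20-1724 (100 uM final) as reference.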

[14] = biological target: Cytochrome P450 3A4 (Homo sapiens) (UniProt P08684); assay: qHTS Assay for Activators of Cytochrome P450 3A4 (AID 885); note: nearly all actives have a fitted effect of over 65% in size
Sequence of Cytochrome P450 3A4 (Homo sapiens) (P08684 whole entry, looked up): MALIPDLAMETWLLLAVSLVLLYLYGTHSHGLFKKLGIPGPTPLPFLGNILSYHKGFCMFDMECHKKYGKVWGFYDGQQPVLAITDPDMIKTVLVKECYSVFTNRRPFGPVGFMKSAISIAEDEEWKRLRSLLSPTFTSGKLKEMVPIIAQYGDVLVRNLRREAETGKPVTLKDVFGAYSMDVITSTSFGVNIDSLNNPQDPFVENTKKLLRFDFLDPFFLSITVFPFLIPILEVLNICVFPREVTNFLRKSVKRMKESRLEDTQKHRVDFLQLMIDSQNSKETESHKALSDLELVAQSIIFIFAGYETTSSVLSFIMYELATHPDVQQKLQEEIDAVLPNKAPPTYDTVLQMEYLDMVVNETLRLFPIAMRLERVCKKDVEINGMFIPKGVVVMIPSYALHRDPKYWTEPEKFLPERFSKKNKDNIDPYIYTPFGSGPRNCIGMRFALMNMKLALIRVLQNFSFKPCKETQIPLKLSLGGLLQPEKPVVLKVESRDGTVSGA
Method in brief: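 Human CYP3A4 dealkylates Luciferin-PPXE to luciferin, which luciferase detection converts to light. Substrate was at its KM (25uM), buffer 200mM KPO4, reaction 60 min at RT.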

[15] = biological target: Dual specificity protein kinase CLK4 (Homo sapiens) (UniProt Q9HAZ1); assay: qHTS Assay for Inhibitors of CDC-like Kinase 4 (ADP-Glo Assay) (AID 1771); note: potency is the fitted concentration of half-maximal effect; nearly all actives have a fitted effect of over 70% in size
Method in brief: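 ADP production was read by ADP-Glo luminescence after residual ATP depletion, following 1 h room-temperature reaction of 25 nM Clk4, 1 uM ATP and 100 uM RS peptide with MgCl2, EGTA, DTT and Triton X-100.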

[16] = measured here: cell count channel max response
[17] = measured here: lipid channel max response

FC(F)(F)c1ccccc1-c1ccc2ncnc(NCCN3CCOCC3)c2c1
3.86%: max response [7, 16]
active: Potency [1] 8.84 µM
-2.12%: max response [7, 17]
inactive: activity change, negative = inhibition [2] 10.2% | activity, negative = inhibition [3] -13.9% | Potency [4] > 46 µM | Potency [5] > 46 µM | Potency [6] | activity change, negative = inhibition [7] -5.53% | Potency [8] | Potency [9] | Potency [10]

COc1ccc(-n2c(=O)c(CCc3ccccc3)nc3cnc(N4CCN(C)CC4)nc32)cc1
12.5%: max response [7, 17]
12.7%: max response [7, 16]
inactive: Potency [1] > 11.4 µM | activity change, negative = inhibition [11] -22.3% | Potency [12] | activity, negative = inhibition [3] -10.4% | Potency [4] > 9.22 µM | Potency [5] > 46 µM | Potency [6] | Potency [13] | Potency [14] | activity change, negative = inhibition [7] 2.13% | Potency [8] | Potency [10]

COc1ccccc1-c1ccc2ncnc(NCCNC(C)=O)c2c1
-6.93%: max response [7, 16]
inactive: Potency [1] > 11.4 µM | activity change, negative = inhibition [11] 11.9% | activity change, negative = inhibition [2] 3.1% | activity, negative = inhibition [3] -8.48% | Potency [4] > 46 µM | Potency [5] > 46 µM | Potency [6] | Potency [13] | Potency [14] | activity change, negative = inhibition [7] 1.76% | Potency [10]
-7.23%: max response [7, 17]
active: Potency [12] 5.01 µM | Potency [8] 11.2 µM | Potency [15] 15.8 µM

CS(=O)(=O)Nc1cccc(-c2nc(NC3CC3)c3ccccc3n2)c1
22.8%: max response [7, 17]
19.9%: max response [7, 16]
active: Potency [8] 7.94 µM | Potency [9] 12.6 µM
inactive: activity change, negative = inhibition [11] -17.2% | activity change, negative = inhibition [2] 0.73% | activity, negative = inhibition [3] 4.92% | Potency [4] > 46 µM | Potency [5] > 46 µM | Potency [6] | Potency [13] | activity change, negative = inhibition [7] 3.51% | Potency [10]

COc1cccc(-c2ccc3ncnc(NCCN4CCOCC4)c3c2)c1
inactive: activity change, negative = inhibition [11] -12.4% | Potency [4] > 46 µM | Potency [5] > 46 µM | Potency [6] | activity change, negative = inhibition [7] -1.99% | Potency [10]
-14.3%: max response [7, 16]
active: Potency [8] 1.78 µM | Potency [15] 1 µM | Potency [9] 0.631 µM
-15.9%: max response [7, 17]

COc1cccc(Nc2ncc3nc(C)c(=O)n(C[C@H]4CCCO4)c3n2)c1
active: Potency [8] 12.6 µM | Potency [15] 17.8 µM
-4.6%: max response [7, 16]
inactive: Potency [1] > 11.4 µM | activity change, negative = inhibition [11] -22.6% | activity change, negative = inhibition [2] 8.96% | Potency [4] > 9.22 µM | Potency [5] > 46 µM | Potency [6] | Potency [13] | activity change, negative = inhibition [7] -3.96% | Potency [10]
-7.75%: max response [7, 17]

— PubChem BioAssay (NCATS)
